Inconclusive results are not listed. Calls of active or inactive are those of the source. Unless noted, calls come from the whole dose curve; as a rule, active = well fitted curve in the direction sought with a large enough effect; inconclusive = small, poorly fitted or top-dose-only effect, or another doubt; inactive = no such curve, though single readings can be large; an effect the other way counts as inactive or inconclusive.
Assays:
[1] = qHTS to identify inhibitors of the type 1 interferon - major histocompatibility complex class I in skeletal muscle: primary screen against the NCATS Pharmaceutical Collection (AID 1347407); settings: human skeletal muscle cells, IFN-b-induced MHC-I HiBiT luminescence, 24 h; series mostly up to 45.9 µM;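 note: luminescence of HiBiT knocked into endogenous HLA-B as interferon-induced MHC class I level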
In short: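 Immortalized human myoblasts (C25cl48) with HiBiT knocked into endogenous HLA-B*08:01 were stimulated with 4 ng/ml IFN-beta and treated with compounds (8-point, 1:5, top 46 uM final) for 24 h at 37 C; HiBiT lytic luminescence read.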

[2] = biological target: Protein phosphatase 1D (Homo sapiens) (UniProt O15297); assay: RapidFire Mass Spectrometry qHTS Assay for Modulators of WT P53-Induced Phosphatase 1 (WIP1) (AID 1347424); settings: WIP1 dephosphorylation of phosphopeptide, RapidFire MS; series mostly up to 63 µM;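 note: amount of dephosphorylated VEPPL-S-QETFS peptide product formed by WIP1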
In short: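 RapidFire mass spectrometry measured dephosphorylated peptide after 5 min room-temperature reaction of 2 uM VEPPL-pS-QETFS with 10 nM WIP1 (50 mM Tris-HCl pH 7.5, 30 mM MgCl2, 0.1 mM EGTA, BSA), following 1 hr compound preincubation; 1 uM isotope-labelled product standard.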

[3] = biological target: Protein phosphatase 1D (Homo sapiens) (UniProt O15297); assay: Rhodamine-PBP qHTS Assay for Modulators of WT P53-Induced Phosphatase 1 (WIP1) (AID 1347425); settings: recombinant WIP1, Rhodamine-PBP phosphate fluorescence, real-time; series mostly up to 57.5 µM
In short: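 Steps: enzyme with Rh-PBP sensor and compounds, room-temperature incubation of 1 hr, baseline read, addition of VEPPL-pS-QETFS (10 uM final), kinetic fluorescence reads at 525/598 nm. Activity equals final minus baseline signal.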

[4] = Primary qHTS for inhibitors of La Crosse Virus (LACV) - induced cell death in SH-SY5Y cells (AID 1508616); settings: SH-SY5Y LACV cytopathicity rescue, ATP luminescence, 6 d; series mostly up to 4.29 µM;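 note: top concentration of the series differs between compounds; higher means more rescue of cells from virus-induced death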
In short: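 Screening measures cell viability in LACV-infected SH-SY5Y cultures. Compound was added before virus (0.01 MOI), and ATP was detected by luminescence 6 days later.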

[5] = biological target: Calcium and integrin-binding protein 1 (Homo sapiens) (UniProt Q99828); assay: Primary qHTS for Identification of Calcium Integrin Binding Protein 1 (CIB1) Competitor (AID 1508620); settings: CIB1-GST / FITC-alphaIIb peptide fluorescence polarization; series mostly up to 114 µM;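 note: GST tagged CIB1 binding a fluorescein labelled alphaIIb integrin peptide tracer; top concentration of the series differs between compounds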
In short: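 CIB1-GST (1 uM final) and compound incubated 15 min at room temperature before adding FITC-alphaIIb peptide tracer (100 nM final). Competition for binding read by fluorescence polarization (ex 480, em 540) after another 15 min at room temperature.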

[6] = Primary qHTS for Huh7 cytotoxicity: counterscreen for inhibitors of MERS-S pseudotyped particle cell entry (AID 1479147; calls by dose curve); settings: cell viability read-out; series mostly up to 57.1 µM
[7] = Primary qHTS for inhibitors of MERS-S pseudo-typed particle cell entry (AID 1479149; calls by dose curve; note: nearly all actives have a fitted effect of over 60% in size); settings: MERS-S pseudotyped particle entry, luciferase; series mostly up to 57.1 µM
[8] = Primary qHTS for Vero E6 cytotoxicity: counterscreen for inhibitors of SARS-S pseudo-typed particle cell entry (AID 1479150; calls by dose curve); settings: cell viability; series mostly up to 57.1 µM
[9] = Primary qHTS for inhibitors of SARS-S pseudo-typed particle cell entry (AID 1479145; calls by dose curve; note: nearly all actives have a fitted effect of over 45% in size); settings: SARS-S pseudotyped particle cell entry, luciferase reporter; series mostly up to 57.1 µM
[10] = Counterscreen qHTS for small molecule stabilizers of the endoplasmic reticulum resident proteome: GLuc-NoTag assay (AID 1508627); settings: Gaussia luciferase NoTag secretion counterscreen, luminescence, thapsigargin 100 nM for final 4 h; series mostly up to 76.4 µM;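 note: SH-SY5Y cells given compound then 100 nM thapsigargin to empty ER calcium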
In short: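 Counterscreen line: SH-SY5Y-GLuc-NoTag cells, treated with compound 19 hr before a 4 hr, 100 nM thapsigargin calcium depletion. Secreted Gaussia luciferase in the medium was measured by luminescence after coelenterazine was added (0.07x final), with cells unlysed.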

[11] = Confirmatory qHTS for small molecule stabilizers of the endoplasmic reticulum resident proteome: Secreted ER Calcium Modulated Protein (SERCaMP) assay (AID 1508628); settings: SERCaMP secreted luciferase ER calcium/proteostasis reporter; series mostly up to 76.3 µM;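 note: SH-SY5Y cells given compound 16 h then thapsigargin 100 nM for 4 h; nearly all actives have a fitted effect of over 40% in size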
In short: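 GLuc-SERCaMP-expressing SH-SY5Y cells, pretreated 16 h with compound, are challenged with thapsigargin to empty ER calcium stores; after 4 h, coelenterazine is added directly to the medium and luminescence is imaged.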

Measured: Potency

Chain of Protein phosphatase 1D (Homo sapiens) (O15297 whole entry, looked up): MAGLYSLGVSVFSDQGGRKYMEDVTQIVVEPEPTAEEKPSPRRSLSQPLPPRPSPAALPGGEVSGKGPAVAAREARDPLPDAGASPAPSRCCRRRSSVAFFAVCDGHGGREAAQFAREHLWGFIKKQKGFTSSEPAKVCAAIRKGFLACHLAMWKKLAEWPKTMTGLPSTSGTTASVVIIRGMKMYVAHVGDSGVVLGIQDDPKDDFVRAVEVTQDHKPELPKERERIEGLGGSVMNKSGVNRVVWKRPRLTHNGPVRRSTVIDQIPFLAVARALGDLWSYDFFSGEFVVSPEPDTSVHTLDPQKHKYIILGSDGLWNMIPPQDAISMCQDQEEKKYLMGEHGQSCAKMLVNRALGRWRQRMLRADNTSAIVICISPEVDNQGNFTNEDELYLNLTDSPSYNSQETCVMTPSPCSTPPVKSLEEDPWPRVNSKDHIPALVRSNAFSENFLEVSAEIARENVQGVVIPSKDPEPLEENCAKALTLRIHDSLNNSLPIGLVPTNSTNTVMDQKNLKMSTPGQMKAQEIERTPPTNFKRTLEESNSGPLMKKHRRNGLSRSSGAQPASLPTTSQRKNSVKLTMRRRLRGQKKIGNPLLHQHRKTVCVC
Chain of Calcium and integrin-binding protein 1 (Homo sapiens) (Q99828 whole entry, looked up): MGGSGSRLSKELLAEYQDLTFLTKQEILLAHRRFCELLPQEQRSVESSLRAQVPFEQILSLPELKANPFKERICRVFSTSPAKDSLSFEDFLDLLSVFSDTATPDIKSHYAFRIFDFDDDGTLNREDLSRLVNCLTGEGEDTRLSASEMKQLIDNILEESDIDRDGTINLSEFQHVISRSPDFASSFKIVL

CC(=O)NC1CCSC1=O (configuration not stated)
inactive: [1] | [2] | [3] | [4] | [5]

CC(C)NC(C)C
inactive: [1] | [2] | [3] | [6] | [7] | [8]

Clc1ccccc1N1CCNCC1
inactive: [1] | [2] | [3] | [4]

c1ccc2c(c1)sc1ccccc12
inactive: [1] | [2] | [3] | [6] | [7] | [8] | [4] | [5]

COc1c2c(cc3c1OCO3)CCN(C)C2
inactive: [1] | [2] | [3] | [9] | [6] | [7] | [8] | [4] | [5] | [10] | [11]

Nc1ccccc1
inactive: [1] | [2] | [3] | [9] | [6] | [7] | [8] | [4] | [5]

O=C1OC(CCN2CCCCC2)OC1(c1ccccc1)c1ccccc1 (configuration not stated)
inactive: [1] | [2] | [3] | [4] | [5]

CCC(C)(C)c1ccc(O)cc1
inactive: [1] | [2] | [3] | [4] | [5]

CCC(CC)(CNC(=O)CCCO)c1cccc(OC)c1
inactive: [1] | [2] | [3] | [6] | [7] | [4]

COc1cc(OC)c(OC)cc1C=O
inactive: [1] | [2] | [3] | [4]

C[C@@H]1CC2=CC(=O)CC[C@@H]2[C@H]2CC[C@@]3(C)[C@@H](CC[C@]3(C)O)[C@@H]21
inactive: [1] | [2] | [3] | [6] | [8] | [4]

C[N+]1(CCF)[C@@H]2CC[C@H]1CC(OC(=O)C(O)(c1ccccc1)c1ccccc1)C2 (some centres not stated)
inactive: [1] | [2] | [3] | [6] | [7] | [8] | [4] | [5]

— PubChem BioAssay (NCATS)
